These results are taken from PubChem BioAssay (NCATS).

Inconclusive results are not listed. A call without a number means that no potency is given here. Active and inactive are the calls of the source. Calls come from the whole dose curve; as a rule, active = well fitted inhibition curve with a large enough effect; inconclusive = small, poorly fitted or top-dose-only effect; inactive = no such curve, though single readings can be large or run the other way.
Potency is the fitted concentration of half-maximal effect.

The test in a line: P-glycoprotein substrates identified in KB-3-1 adenocarcinoma cell line, qHTS therapeutic library screen (AID 1346986). Note: nearly all actives have a fitted effect of over 60% in size.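 Note: potency is for cytotoxicity meaning loss of cell viability.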 The note with it: KB-3-1 parental cells viability, CellTiter-Glo, 72 h; series mostly up to 44.5 µM. The essentials:
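Compounds were tested in dose-response against KB-3-1 and KB-8-5-11 cells at 37 degree C for 72 h, and viability was measured by luminescence. AC50 values came from curve fitting with class-based activity calls.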
For the molecule `CC1(C)CC2C(C1)C1(C)CCC13OC3(CO)C2O` (stereo not drawn), the Potency entry is “inactive”. On the same count and under the same terms, the result for `CC(=O)c1c(C)cc(O)cc1O[C@@H]1O[C@H](CO)[C@@H](O)[C@H](O)[C@H]1O` reads “inactive”; that for `COc1ccc2c(c1O)OC[C@H]1c3ccc(O)cc3O[C@@H]21`, “inactive”. The same measure, in the same setting: the result for `Cc1nc2c(-c3cnc(N)nc3)nc(N3CCOCC3)nc2n1C(C)C` reads 259 nM (active). `CC(C)(O)C1CC=C(C(=O)OCC2OC(Oc3c(O)cc(C(=O)O)cc3O)C(O)C(O)C2O)CC1` (stereo not drawn): the Potency result was “inactive”. `COc1cc(C(O)C(CO)Oc2ccc(CCCO[C@@H]3O[C@@H](C)[C@H](O)[C@@H](O)[C@H]3O)cc2OC)ccc1O` (stereo partly drawn): the Potency result is “inactive”. For `CCOC(=O)[C@H]1O[C@@H]1C(=O)N[C@@H](CC(C)C)C(=O)NCCC(C)C`, the Potency result was “inactive”. Still for that read-out and setting: the result for `CCn1c2ccccc2c2cc(CNC)ccc21` reads “inactive”.

Turning to `CO[C@@]12CC3[C@@H]([C@@H](O)[C@@H](OC(C)=O)C4[C@](C)(COC(C)=O)CCC[C@]34C)[C@@H](C)C1=CC(=O)O2` (stereo partly drawn), the Potency result is “inactive”. Same read-out and setting: the result for `CC12CCC3c4ccc(O)cc4CCC3C1CCC2OC1OC(C(=O)O)C(O)C(O)C1O` (stereo not drawn) reads “inactive”. Same read-out and setting: the result for `OC[C@H]1O[C@@H](Oc2ccc3c(c2)OC[C@H]2c4cc5c(cc4O[C@@H]32)OCO5)[C@H](O)[C@@H](O)[C@@H]1O` reads “inactive”.

On to `COc1cc(CCc2ccccc2)c(C(=O)O)c2c1CC(C(C)(C)O)O2` (stereo not drawn), for which the Potency result was “inactive”.

`C[C@@H]1O[C@@H](OC[C@H]2O[C@@H](OCCc3ccccc3)[C@H](O)[C@@H](O)[C@@H]2O)[C@H](O)[C@H](O)[C@H]1O`: the Potency entry was “inactive”. As for `O=C(c1ccc(C#Cc2cccc(F)c2)cn1)N1CC2CC2C1` (stereo not drawn), the Potency entry was “inactive”. On to `CC(C)c1nc(N(C)S(C)(=O)=O)nc(-c2ccc(F)cc2)c1/C=C/[C@@H](O)C[C@@H](O)CC(=O)O`, for which the Potency entry is “inactive”. Still for that read-out and setting: the result for `CC(C)NC[C@H](O)COc1ccc(CCOCC2CC2)cc1` reads “inactive”; that for `CCC1CC2C(C)=CC3CCCCC3C2(C)C2(OC(=O)C(C)(O)OC2=O)O1` (stereo not drawn), “inactive”. As to `CC(=O)O[C@@H]1C[C@]2(C)[C@@]3(CCC4[C@@]5(C)CC[C@H](O[C@@H]6O[C@H](C(=O)O)[C@@H](O)[C@H](O[C@@H]7O[C@H](CO)[C@H](O)[C@H](O)[C@H]7O[C@@H]7O[C@@H](C)[C@H](O)[C@@H](O)[C@H]7O[C@@H]7OC[C@](O)(CO)[C@H]7O)[C@H]6O[C@@H]6O[C@H](CO)[C@H](O)[C@H](O)[C@H]6O)C(C)(C)C5CC[C@]42C)O[C@@H](O)[C@]12C3CC(C)(C)[C@@H](OC(=O)/C=C/c1ccc(O)c(O)c1)[C@@H]2OC(=O)/C=C/c1ccccc1` (stereo partly drawn), the outcome is “inactive [at 9.29 µM]”. As for `O=C(NC[C@H](O)CN1CCc2ccccc2C1)c1cc(NC2COC2)ncn1`, the Potency entry was “inactive”. The same measure, in the same setting: the result for `C=C/C=C/[C@@H]1OC[C@H](/C=C/C=C/C)[C@H]1O` reads “inactive”; that for `COc1c(OC2OC(CO)C(O)C(O)C2O)ccc(O)c1C(=O)OCc1ccccc1O[C@@H]1O[C@H](CO)[C@@H](O)[C@H](O)[C@H]1O` (stereo partly drawn), “inactive”; that for `O=c1ccn(C2OC(CO)C(O)C2O)c(=O)[nH]1` (stereo not drawn), “inactive”.

As to `CO[C@@H]1CC[C@H](OC[C@]2(COC(=O)c3ccc(C)[nH]3)[C@H](OC(C)=O)CC[C@@]3(C)[C@@H]4CC=C(C)[C@@H](C5=C(O)C(=O)OC5O)[C@]4(C)CC[C@@H]32)O[C@H]1C` (stereo partly drawn), the Potency result is “inactive”. Take `C=CC1(C)C=C2C(=O)CC3C(C)(C)CCCC3(C(=O)O)C2(O)CC1` (stereo not drawn): the Potency result was “inactive”. For `C[C@@H]1O[C@@H](O[C@@H]2[C@@H](O)[C@H](O[C@@H]3[C@@H](O)[C@@H](O)[C@H](O[C@H]4[C@H](OC(=O)[C@]56CCC(C)(C)C[C@H]5C5=CCC7[C@@]8(C)C[C@H](O)[C@H](O[C@@H]9O[C@@H](C)[C@H](O)[C@@H](O)[C@H]9O)[C@@](C)(CO)C8CC[C@@]7(C)[C@]5(C)C[C@H]6O)O[C@H](C)[C@H](O)[C@@H]4O)O[C@H]3C)OC[C@H]2O)[C@H](O)[C@H](O)[C@H]1O` (stereo partly drawn), the outcome was “inactive [at 9.29 µM]”. For the molecule `C=C1C(=O)O[C@H]2[C@H]1[C@@H](OC(=O)C(C)CO)C[C@@]1(C)[C@H](O)CCC(=O)[C@H]21` (stereo partly drawn), the Potency entry is “inactive”. On to `C=C1CC2[C@]3(C)C(=C(O)C(=O)[C@@]2(C)[C@]2(C(=O)OC)C(=O)C(C)OC(=O)[C@@]12C)C(C)(C)C(=O)CC3O` (stereo partly drawn), for which the Potency entry was “inactive”. On the same count and under the same terms, the result for `O=c1c2ccccc2nc2n1CCC2O` (stereo not drawn) reads “inactive”. With `CC(CCC1(O)OC2CC3C4CCC5CC(O[C@@H]6O[C@H](CO)[C@@H](O)[C@H](O)[C@H]6O[C@@H]6OC[C@@H](O)[C@H](O)[C@H]6O)C(O)CC5(C)C4CCC3(C)C2C1C)CO[C@@H]1O[C@H](CO)[C@@H](O)[C@H](O)[C@H]1O` (stereo partly drawn), the outcome is “inactive [at 9.29 µM]”. Turning to `CCc1c(CC(N)=O)c2cc(OCCCP(=O)(O)O)ccc2n1Cc1ccccc1`, the Potency entry was “inactive”.

As to `CC(=O)NCCCCn1c2c(c3ccccc31)C(=O)NCC2`, the Potency entry is “inactive”. `C[C@@H]1CC[C@H]2C(C)(C)[C@H](O)[C@H](O)C[C@]2(C)[C@@]12Cc1c(O)cc3c(c1O2)CNC3=O`: the Potency result was “inactive”. The same measure, in the same setting: the result for `COc1ncc(-c2ccc3c(Nc4cc(Oc5cc(F)cc(F)c5)cc(C(=O)O)c4)c(S(=O)(=O)NC4CC4)cnc3c2)c(OC)n1` reads “inactive”.

As for `CNC(=O)[C@H]1O[C@@H](n2cnc3c(NCc4ccc(N)c(I)c4)ncnc32)[C@H](O)[C@@H]1O`, the outcome was “inactive [at 9.29 µM]”. With `COc1ccc2c(c1)O[C@H](O[C@@H]1O[C@H](CO)[C@@H](O)[C@H](O)[C@H]1O)C(=O)N2`, the Potency result was “inactive”. Same read-out and setting: the result for `O=C(O)c1cc(O[C@@H]2O[C@H](CO[C@@H]3OC[C@@H](O)[C@H](O)[C@H]3O)[C@@H](O)[C@H](O)[C@H]2O)c2ccccc2c1O` reads “inactive”.

Turning to `C[C@@H]1O[C@@H](O[C@H]2[C@H](O[C@H]3[C@H](O[C@H]4CC[C@@]5(C)C(CC[C@]6(C)C5CC=C5[C@@H]7CC(C)(C(=O)O)C[C@@H](O)[C@]7(C)CC[C@]56C)[C@@]4(C)CO)O[C@H](C(=O)O)[C@@H](O)[C@@H]3O)O[C@H](CO)[C@H](O)[C@@H]2O)[C@H](O)[C@H](O)[C@H]1O` (stereo partly drawn), the outcome is “inactive [at 9.29 µM]”. With `COC12CC3C(C(C)C1=CC(=O)O2)C(O)C(OC(C)=O)C1C(C)(C)C(OC(C)=O)CCC31C` (stereo not drawn), the Potency result is “inactive”.
